# In PubChem BioAssay (NCI):
# This is part of a sample that, as a whole, favours compounds with a hit. Of some 83,000 tested, about 20% had one in any assay.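 48-hour exposure, single concentration, 96-well plates; percent growth endpoint where 0 means no net growth. Active: below 10.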 Active and inactive are the calls of the source.
# Test system: HCC-2998 colon
# Assay: NCI-60 one-dose screen, 48 h (100 = growth as untreated, 0 = no growth, -100 = all killed)
# Details: 10 µM unless noted
# Description: Growth inhibition of the HCC-2998 human tumor cell line is measured as a screen for anti-cancer activity. Cells are grown in 96 well plates and exposed to the test compound for 48 hours. Compounds are tested at a single concentration, which is 10^-5 M for most compounds. The reported endpoint is percent growth (GI% or GIPRCNT), where numbers from 0 - 100% represent growth inhibition, and numbers from -100% - 0 represent cell death. For example, a value of 40 represents 60% growth inhibition. A value of 0 means no net growth occurred over the course of the experiment. A value of -40 indicates 40% of cells at the beginning of the experiment died by the end of the experiment. A value of -100 means all cells are dead at the end of the experiment.
# NCI-60 Human Tumor Cell Lines Screen was performed using the standard one-dose NCI protocol, which is described in more detail at https://dtp.cancer.gov/discovery_development/nci-60/default.htm.
# Compounds with GIPRCNT values below 10 were considered active. Activity score was based on GIPRCNT using the following formula: […]
# Score is 0 for GIPRCNT values of 100 or above, 50 for GIPRCNT values of 0, and 100 for GIPRCNT values of -100.
row,SMILES,growth
1,Clc1ccc(-c2cn3ccsc3n2)c(Cl)c1Cl,92.5% (inactive)
2,COc1ccc(C2=Nc3c/c(=C\c4c(O)[nH]c5cc(Cl)ccc45)ccc3=N2)cc1,73.6% (inactive)
3,COc1cccc(/C=C2\COc3ccc(O)cc3C2=O)c1,115% (inactive)
4,CC(C)(C)C(=O)/C=C/c1ccc([N+](=O)[O-])cc1,119% (inactive)
5,CN1CCN(CCCOc2ccc3ncnc(Nc4ccc(Oc5cccc(F)c5)c(Cl)c4)c3c2)CC1,-40% (active)
6,Cc1c2cnccc2c(C)c2c1c1cc(C3OCCCO3)ccc1n2C,-15.1% (active)
7,CC(C)CCC[C@@H](C)C1CCC2C3CCC4=C/C(=N/OCCN(C)C)CC[C@]4(C)C3CC[C@@]21C (stereo not given in full),80.8% (inactive)
8,Cc1[nH]c(C(=O)Nc2ccc(C(N)=O)cc2NC(C)C)c(Cl)c1Cl,108% (inactive)
9,O=C1NC(=O)c2c1c1c3ccccc3[nH]c1c1oc3cc(Br)ccc3c21,99.7% (inactive)
10,CC(CN)[C@@H]1CC[C@]2(CO)CC[C@]3(C)[C@H](CC[C@@H]4[C@@]5(C)CCC(N)C(C)(C)[C@@H]5CC[C@]43C)[C@@H]12 (stereo not given in full),-77.5% (active)
11,COc1cc(Nc2ncccc2NC(=O)c2cn(Cc3cccc(Oc4ccccc4)c3)nn2)cc(OC)c1,71.6% (inactive)
12,CCN(CC)c1ccc(/C=N\NC(=O)c2cccc(Nc3ccnc(C(F)(F)F)c3)c2)c(O)c1,60.1% (inactive)
13,CCCCNC1=C(OCC)C(=O)c2ccccc2C1=O,95.1% (inactive)
14,COc1ccc(Nc2ncccc2NC(=O)c2cn(Cc3cccc(Oc4ccccc4)c3)nn2)cc1OC,88.1% (inactive)
15,CNC(=O)c1cc(Oc2ccc3nc(NC(=O)Nc4ccc(Cl)c(Cl)c4)sc3c2)ccn1,63.4% (inactive)
16,CC(C)(CO)N(CCO)CCO,105% (inactive)
17,O=C(/C=C/c1ccccc1)Nc1ncc(Cc2ccccc2)s1,11.9% (inactive)
18,CN(C)c1ccc(/C=C2/C=C(c3ccccc3)OC2=O)cc1,95% (inactive)
19,CC1=C(C(=O)n2c3ccccc3c3ccccc32)C(c2cccc([N+](=O)[O-])c2)C(C(=O)n2c3ccccc3c3ccccc32)=C(C)N1,102% (inactive)
20,CC[C@]12C=CCN3CC[C@@]4(c5ccc(OC)cc5N(C)[C@H]4[C@@](O)(C(=O)OC)[C@@H]1OC(=O)CCCN1CCOCC1)[C@@H]32,109% (inactive)

row,SMILES,growth
1,CCN1C(=O)N(CC)C2C1NN=C1SCC(=O)N12 (stereo not given),105% (inactive)
2,COc1ccc2nc3ccccc3c(NCc3ccc(F)cc3)c2c1,-77.6% (active)
3,CN1CCN(c2ccc3c(c2)nc(NNC(=O)c2cnccn2)c2cccn23)CC1,47.8% (inactive)
4,CCN(C(=O)N1CCN(c2cc3c(cc2F)c(=O)c(C(=O)O)cn3C2CC2)CC1)c1nc(-c2ccc(C)cc2)cs1,21.1% (inactive)
5,CCCCCCCC/C=C\CCCCCCCCOc1ccccc1CC(=O)NCC[N+]1(C)CCCCC1,57.5% (inactive)
6,Cc1cc(C)c(-c2c(O)c(Br)c(-c3c(C)cc(C)c(Br)c3C)c(O)c2Br)c(C)c1Br,37.3% (inactive)
7,CCOC(=O)c1ccc2c(c1)c1c(C)c3ccncc3c(C)c1n2C,4.25% (active)
8,CC(C)CSc1oc(-c2ccccc2)nc1S(=O)(=O)c1ccccc1,100% (inactive)
9,Cn1cc(-c2csc(-c3cn(C(=O)OC(C)(C)C)c4ccccc34)n2)c2ccnc(Cl)c21,83.5% (inactive)
10,O=C1CCCc2nc3sc4c(=O)n(-c5ccccc5Cl)nnc4c3cc21,118% (inactive)
11,COc1cccc(/C=C/C(=O)c2cc3c(N)c(C(=O)Nc4ccccc4C)sc3nc2C)c1,35.1% (inactive)
12,O=C1/C=C/[C@@H](O)[C@@H]2C[C@@H](O)C[C@H]2/C=C/CCC[C@H](CCOCc2ccccc2)O1,3.47% (active)
13,CCOC(=O)c1c(C)c2c(n1C)CSc1cc(S(=O)(=O)c3ccccc3)c(=O)[nH]c1-2,20.3% [100 µM] (inactive)
14,CC(C(=O)O)n1c(O)c(C=Nc2cccnc2)sc1=S (stereo not given),111% (inactive)
15,COc1ccc(C2=Nc3c(N)ncnc3NC(c3cccc(Nc4ccnc5cc(C(F)(F)F)ccc45)c3)C2)cc1 (stereo not given),72.1% (inactive)
16,Fc1ccc2c(c1)c(-c1nc(-c3c[nH]c4ncccc34)cs1)cn2CCCN1CCOCC1,74.3% (inactive)
17,FC(F)(F)c1[nH]ncc1-c1nc2c(N3CCCCC3)cc3[nH]ncc3c2c2c1CCCC2,-8.43% (active)
18,O=C(c1ccc(F)c(Cl)c1)N1c2ccccc2Sc2ccccc21,62.3% (inactive)
19,O=c1oc2c(cnc3ccccc32)cc1-c1cccs1,117% (inactive)
20,Cc1cccc(N2CCN(C(=S)c3ccc4c(c3)OCO4)CC2)c1,13.2% (inactive)
